By inhibition is commonly meant the relative decrease from the control value, in per cent.

The source of these data is PubChem BioAssay AID782 (Emory University Molecular Libraries Screening Center, 2007).

The structures appear in SMILES notation. Screen size: about 220,000 compounds; about 800 (0.36%) were called active. For the sample, actives were picked, then their nearest neighbours and some compounds at random. Values without a mark were called inactive.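 Rule for the calls: active = inhibition above about 30% (limit read from the data); inactive = the rest.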

Eukaryotic translation initiation factor 4E (Mus musculus) + Eukaryotic translation initiation factor 4 gamma 1 (Homo sapiens), sequence (P63073 whole entry, looked up, the tested form may be a part): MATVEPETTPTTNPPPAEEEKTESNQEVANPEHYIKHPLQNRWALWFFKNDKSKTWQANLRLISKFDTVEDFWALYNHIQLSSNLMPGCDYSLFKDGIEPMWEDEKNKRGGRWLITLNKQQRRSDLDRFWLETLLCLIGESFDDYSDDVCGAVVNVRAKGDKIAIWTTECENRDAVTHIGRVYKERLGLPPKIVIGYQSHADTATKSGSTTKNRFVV
Eukaryotic translation initiation factor 4E (Mus musculus) + Eukaryotic translation initiation factor 4 gamma 1 (Homo sapiens), sequence (Q04637 whole entry, looked up, the tested form may be a part): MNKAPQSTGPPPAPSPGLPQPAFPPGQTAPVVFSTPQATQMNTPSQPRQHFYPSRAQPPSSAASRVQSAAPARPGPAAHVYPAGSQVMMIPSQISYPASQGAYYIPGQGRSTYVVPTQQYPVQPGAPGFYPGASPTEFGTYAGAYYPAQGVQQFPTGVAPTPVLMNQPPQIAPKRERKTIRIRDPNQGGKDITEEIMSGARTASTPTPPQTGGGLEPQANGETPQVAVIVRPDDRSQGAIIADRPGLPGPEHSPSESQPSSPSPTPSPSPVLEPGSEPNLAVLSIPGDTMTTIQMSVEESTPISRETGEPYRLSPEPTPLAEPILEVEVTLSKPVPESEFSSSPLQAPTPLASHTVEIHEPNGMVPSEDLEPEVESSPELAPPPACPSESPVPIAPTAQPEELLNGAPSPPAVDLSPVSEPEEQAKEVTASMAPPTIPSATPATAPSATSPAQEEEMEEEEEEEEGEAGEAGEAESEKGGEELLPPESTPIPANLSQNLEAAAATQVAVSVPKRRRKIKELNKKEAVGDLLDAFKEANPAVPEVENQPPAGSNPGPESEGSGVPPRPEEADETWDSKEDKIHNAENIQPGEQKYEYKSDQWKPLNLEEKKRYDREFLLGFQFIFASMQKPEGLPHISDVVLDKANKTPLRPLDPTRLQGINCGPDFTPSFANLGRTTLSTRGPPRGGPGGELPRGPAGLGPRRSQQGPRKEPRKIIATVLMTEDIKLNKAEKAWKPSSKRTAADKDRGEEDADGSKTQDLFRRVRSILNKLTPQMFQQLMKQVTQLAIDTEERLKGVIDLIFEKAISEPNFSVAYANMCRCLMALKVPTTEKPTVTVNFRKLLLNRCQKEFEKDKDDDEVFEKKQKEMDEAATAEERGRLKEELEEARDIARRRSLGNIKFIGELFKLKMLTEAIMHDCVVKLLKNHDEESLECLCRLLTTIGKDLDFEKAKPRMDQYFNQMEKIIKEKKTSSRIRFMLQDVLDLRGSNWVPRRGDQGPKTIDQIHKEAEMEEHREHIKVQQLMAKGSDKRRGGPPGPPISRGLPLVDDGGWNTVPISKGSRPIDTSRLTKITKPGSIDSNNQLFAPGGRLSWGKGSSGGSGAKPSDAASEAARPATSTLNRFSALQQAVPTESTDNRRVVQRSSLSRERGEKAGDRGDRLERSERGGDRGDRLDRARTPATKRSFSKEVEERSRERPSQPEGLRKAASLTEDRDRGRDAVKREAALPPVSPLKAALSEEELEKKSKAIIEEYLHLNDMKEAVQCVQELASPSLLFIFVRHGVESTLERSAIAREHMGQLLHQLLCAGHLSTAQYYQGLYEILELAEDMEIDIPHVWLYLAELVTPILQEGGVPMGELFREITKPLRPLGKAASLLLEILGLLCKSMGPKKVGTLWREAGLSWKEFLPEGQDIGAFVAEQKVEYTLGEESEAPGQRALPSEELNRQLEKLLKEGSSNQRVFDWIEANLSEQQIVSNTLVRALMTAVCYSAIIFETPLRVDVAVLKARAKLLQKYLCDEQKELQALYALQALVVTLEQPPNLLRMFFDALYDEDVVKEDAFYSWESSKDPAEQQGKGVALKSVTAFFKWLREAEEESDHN

This assay has as its target Eukaryotic translation initiation factor 4E (Mus musculus) + Eukaryotic translation initiation factor 4 gamma 1 (Homo sapiens) (UniProt P63073+Q04637). Kind of assay: eIF4E–eIF4G protein interaction inhibitors, primary screen, biochemical, uHTS, TR-FRET, eIF4GI fragment (AID 782).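 Note: 0% = full FRET control wells and 100% = background wells lacking eIF4GI fragment.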 Conditions: TR-FRET eIF4E-eIF4GI(517-606) binding, 2 h; at 21.7 µM; stronger effect = higher value. (TR-FRET usually uses a lanthanide donor and a delayed reading to cut background.)
Turning to `Oc1ccc(-c2nnc(Nc3ccccc3)c3ccccc23)cc1`, the inhibition is -1.27%. Then `CC1CC1C(=O)OCC(=O)c1c(N)n(C)c(=O)n(C)c1=O` (configuration not stated), with 1.81%; and `Nc1ccc2nc3c(=O)[nH]c(=S)[nH]c3nc2c1`, with 55.7% (active). In the case of `Cc1cc(C(=O)N/N=C/c2ccccc2[N+](=O)[O-])c(C)o1` it was 2.6%; in that of `COc1ccc(OCC(O)CNCCNc2nccc(C(F)(F)F)n2)cc1` (configuration not stated), -1.2%. Then `CCOC(=O)CNC(=O)/C(=C\c1ccc(F)cc1)NC(=O)c1ccccc1`, with 0.01%; and `O=C(c1ccc(Br)o1)N(c1ccccn1)C1CCCCC1`, with 1.85%. In the case of `Cc1cc(Br)ccc1SCC(=O)OCC(=O)NCc1ccc2c(c1)OCO2`, the inhibition was 2.11%. In the case of `N/C(=N\S(=O)(=O)c1ccc(Cl)cc1)N1CCOCC1` it was -0.17%.

In the case of `O=C(Cn1cnc2c(cnn2-c2ccccc2)c1=O)NCc1ccccc1`, the inhibition was -7.03%. Then `COC(=O)c1sc2[nH]c(=S)n(N)c(=O)c2c1C`, with -5.75%; and `CC(C)N(C(=O)c1ccc(-c2ccccc2F)cc1)C(C)C`, with 6.78%. Then `COCCNC(=O)Nc1ccc2nc(-c3ccco3)c(-c3ccco3)nc2c1`, with 53.1% (active); and `COC(=O)[C@@H]1C[C@@]2(O)[C@H](O)[C@H](O)[C@H](O)C[C@H]2N1Cc1ccc(C(C)(C)C)cc1`, with -5.29%.

Regarding `O=C(OCC(=O)c1c[nH]c2ccccc12)c1cccc(O)c1`, the inhibition was 49.4% (active). Then `FC(F)(F)Oc1ccc(-c2cn3cccnc3n2)cc1`, with -1.02%; and `CCn1c(=O)c([N+](=O)[O-])c(NCc2ccc3c(c2)OCO3)c2ccccc21`, with -2.34%. Then `CSc1nc(C)nc(C2CC2)c1C#N`, with -3.41%. In the case of `Cc1cc(C)nc(Nc2n[nH]c(-c3ccccc3N)n2)n1` it was 4.42%. `CC(=O)Nc1ccc(S(=O)(=O)N(C)c2ccc(OCC(=O)OCC(=O)N3CCCCC3)cc2)cc1`: the inhibition is -2.79%. In the case of `CCOC(=O)c1c(NC(=O)CSc2nnc(CNc3ccc(C)cc3C)o2)sc(C)c1C` it was -0.54%; in that of `CC(NC(=O)C(=O)NN=C1CCC(C(C)(C)C)CC1)c1ccccc1` (configuration not stated), 2.57%; in that of `COCC(C)n1c(SCc2ccc(C(=O)OC)o2)nc2ccccc2c1=O` (configuration not stated), 56% (active). Then `COC(=O)c1ccc(CSc2nc3ccccc3c(=O)n2-c2cccc(OC)c2)o1`, with 2.4%; and `O=C1c2cccc(OCC(=O)N3N=C(c4cccs4)CC3c3ccc(F)cc3)c2CCN1Cc1ccccc1` (configuration not stated), with 11.7%; and `CN=C1C=C/C(=N/N=c2\ccn(O)cc2C)C=C1C`, with 3.23%. For `CCn1c(NC(=O)c2nn(C)cc2Br)nc2ccccc21`, the inhibition was 2.02%. In the case of `O=[N+]([O-])C(=c1ccc2c(c1)N1C3=C(CCCC3)CC3CCCCC31N=2)[N+](=O)[O-]` (configuration not stated) it was 34.6% (active).

In the case of `Cc1c(Cl)cccc1NC(=S)NCc1ccc2c(c1)OCO2`, the inhibition is 3.45%. In the case of `O=C1c2ccccc2C(O)N1Cc1ccccc1` (configuration not stated) it was -4.18%; in that of `CC(C)(C)c1ccc(/C=C2\SC(=O)N=C2N)cc1`, 2.64%; in that of `CN(C(=O)COC(=O)c1cc(-c2ccco2)nc2ccccc12)C1CCS(=O)(=O)C1` (configuration not stated), 42.4% (active).

For the compound `COc1ccc(/C=C/C(=O)Nc2ccc(C)cc2)cc1S(=O)(=O)N1CCOCC1`, the inhibition was -7.24%. `CCOc1ccc(C2c3[nH]c4ccccc4c3CCN2Cc2cn(CC)nc2C)cc1` (configuration not stated): the inhibition was 1.87%.

Take `O=c1[nH]c2ccccc2n2c(-c3ccccc3)nnc12`: the inhibition was 52.5% [fluorescence artefact?] (active). In the case of `O=C(NC(Cc1c[nH]c2ccccc12)C(=O)O)/C(=C/c1ccco1)NC(=O)c1ccccc1` (configuration not stated) it was 1.5%; in that of `COc1ccc(NC(=O)c2oc3ccc(S(=O)(=O)N4CCOCC4)cc3c2C)cc1`, -0.4%; in that of `O=C(NNC(=S)NC(=O)c1cn(-c2ccccc2)nc1-c1ccccc1)c1ccncc1`, 0.17%.

As for `COCCn1c(C)cc(C(=O)CSc2nc3ccccc3c(=O)n2C(C)COC)c1C` (configuration not stated), the inhibition was -1.77%.

Take `COc1ccc(CNC(=O)C2CC(c3ccc(C(F)(F)F)cc3)=NO2)cc1` (configuration not stated): the inhibition is 0.84%. `CC(C)(C)CN1C(=O)C(=O)NC[C@H]1Cc1cccc2ccccc12`: the inhibition was 3.22%.

For `O=S(=O)(Cc1noc(-c2ccc(OC(F)(F)F)cc2)n1)c1ccc(F)cc1`, the inhibition was -0.8%.

As for `CCOC(=O)c1cnc2[nH]c3ccccc3n2c1=O`, the inhibition is 13.5%. For the compound `CC(=O)c1c(Nc2ccccc2)sc(C(=O)c2ccccc2)c1C`, the inhibition is 0.53%.

Consider `COCc1cc(=O)[nH]c(-c2ccc(C(F)(F)F)cc2)n1`, for which the inhibition is -4.61%.

Turning to `N#C/C(C(=O)N1CCOCC1)=C1/SC(Cc2ccc(F)cc2)C(=O)N1c1ccccc1` (configuration not stated), the inhibition is 2.54%.

Consider `C=CCn1c(SCC(=O)Nc2nc3ccccc3s2)nnc1-c1ccccc1O`, for which the inhibition was 6.76%. In the case of `COc1cc(C(=O)OCc2ccc([N+](=O)[O-])cc2)cc(OC)c1OC` it was -2.12%. Consider `CC(C)=C(NC(=O)c1ccccc1)C(=O)N/N=C(\C)c1ccccc1O`, for which the inhibition was 2.96%. In the case of `N/C(=N\S(=O)(=O)c1cc(C(F)(F)F)cc(C(F)(F)F)c1)c1cccs1` it was 0.14%.

Regarding `O=C(NNC1=NCCC1)c1cccc(S(=O)(=O)N2CCCCC2)c1`, the inhibition is 6.05%. Regarding `COc1ccc(NC(=O)COc2ccc(C(=O)OCC(=O)N(C)C3CCS(=O)(=O)C3)cc2OC)cc1` (configuration not stated), the inhibition was -0.66%. On to `O=C(Nc1ccc(-c2csc(Nc3cccc(C(F)(F)F)c3)n2)cc1)c1cccc(C(F)(F)F)c1`, for which the inhibition was -4.77%. In the case of `CCCn1c(SCC(=O)Nc2cccc(C(=O)OCC)c2)nnc1-c1ccoc1C` it was -5.54%; in that of `CN(C(=O)Nc1ccc(Cl)cc1)n1cnc2ccccc2c1=O`, -1.03%. As to `COCc1c(N)c(C)nc(Cl)c1C#N`, the inhibition is 33.5% (active).

Take `Clc1ccc(-c2nc3ccccn3c2CN2CCSCC2)cc1`: the inhibition is 3.32%. Then `COc1ccccc1NC(=O)CSc1nc2sc(C)c(C)c2c(=O)n1Cc1ccco1`, with -13.8%; and `Oc1c(Cl)cc(Cl)c(Cl)c1Cc1c(O)c(Cl)cc(Cl)c1Cl`, with 46.2% (active); and `CCOC1CS(=O)(=O)CC1OCC` (configuration not stated), with -1.77%. Then `COC(=O)/C=C(\Oc1ccccc1)C1(O)CCCCC1`, with 3.79%; and `Cc1ccc(NC(=O)Nc2cc(-c3ccccc3)nn2C)cc1Cl`, with 1.28%. As to `COC(=O)[C@@H]1C[C@@]2(O)[C@H](O)[C@H](O)[C@H](O)C[C@H]2N1Cc1ccc(C)s1`, the inhibition is -1.88%. Then `CC(=O)Nc1ccc(/C=N/Nc2ccc(C(=O)c3c(C)cc4ccccn34)cc2[N+](=O)[O-])cc1`, with 63.9% (active). As for `COc1ccc(C(=O)n2nc(-c3ccc(C)cc3)nc2N)cc1OC`, the inhibition is -7.73%. Then `O=C(NCc1ccccn1)c1ccc2nc(-c3ccco3)c(-c3ccco3)nc2c1`, with 2.59%. In the case of `COC(=O)Cn1c(O)c(N=NC(=O)OC)c2ccccc21` it was 94.3% (active); in that of `C=CCn1c(-c2ccccc2OCC)n[nH]c1=S`, -7.58%. Then `Brc1ccc(-c2noc(-c3ccccc3)n2)o1`, with 3.6%; and `COc1ccc(N2CCN(C(=O)/C(C#N)=C/c3ccccc3)CC2)cc1`, with 1.4%.

Regarding `COc1ccc(/C(N)=N/OC(=O)CCCc2ccccc2)cc1`, the inhibition is -2.25%. As for `Nc1nc(SCc2ccccc2Cl)n[nH]1`, the inhibition was -1.58%. `CCC(C)(C)NC(=O)CN(C(=O)C(=O)Nc1ccc2c(c1)OCCO2)C(C)(C)CC`: the inhibition is 1.1%. On to `COc1ccc(NC(=O)Nc2ccc3nc(C)c(C)nc3c2)cc1`, for which the inhibition was 3.88%. For the compound `Cc1ccc(Nc2nc(N)nc(CSc3nnc(C)s3)n2)cc1`, the inhibition is 3.78%. In the case of `CCOc1ccccc1/C=N/NC(=O)CNC(=O)COc1ccccc1` it was 0.46%; in that of `O=C1Nc2cc(Cl)c(Cl)cc2N(O)N1c1ccccc1Cl`, 0.39%. In the case of `CC(NC(=S)NNS(=O)(=O)c1ccc(C(C)(C)C)cc1)c1ccccc1` (configuration not stated) it was 96.5% (active). For `C=CCn1c(SCC(=O)NCc2ccccc2)nnc1-c1cc(Br)ccc1O`, the inhibition is 4.21%. For `CC1CCN(CC(=O)c2c[nH]c3ccccc23)CC1`, the inhibition was -20.8%. In the case of `Cc1c(C(=O)N/N=C/c2ccccc2)[nH]c2c([N+](=O)[O-])cccc12` it was 94.2% (active); in that of `C/C=C/C(=O)Nc1nnc(C(C)C)s1`, -1.19%; in that of `Cc1ccc(C)c2c1cc(C)c1nnc(SCC(=O)Nc3cccc(C(=O)O)c3)n12`, 92.4% (active).

With `Cc1ccc(NC(=S)NC(NC(=O)Cc2cccc3ccccc23)C(Cl)(Cl)Cl)cc1` (configuration not stated), the inhibition was -28%. In the case of `CCOC(=O)N1CCC(=NNC(N)=O)CC1` it was 2.99%; in that of `COC(=O)[C@@H]1C[C@@]2(O)[C@@H](O)[C@@H](O)[C@@H](O)C[C@H]2N1Cc1ccc(C)s1`, 96% (active). Then `Cn1c(CNC(=O)c2ccccc2F)nnc1SCc1ccc(F)cc1`, with 15.6%. Then `COc1cc2c(cc1OC)CC1(CCCCC1)N=C2`, with -2.07%; and `COc1ccc(NC2=CC(=S)NC(C)(C)C2)cc1`, with 0.37%; and `CCOC(=O)N1CCN(C(c2cccnc2)c2ccc3cccnc3c2O)CC1` (configuration not stated), with 41.4% [fluorescence artefact?] (active). With `CN(c1ccccc1)S(=O)(=O)c1ccc(Cl)c(C(=O)OCC(=O)N2CCOCC2)c1`, the inhibition is -1.49%. Then `COc1ccc([C@H]2[C@H](C(C)=O)N3N=Cc4ccccc4C3C23C(=O)OC(C)(C)OC3=O)cc1` (some centres not stated), with 34.6% (active).
